Results published in the supplement of paper PMC6555819.

Experiments:
Assay in all cases: PBM binding z-score (relative to random genomic background probes); higher = stronger binding; sequences stand for … in GC…GCGATTGACAGCGTAGAATGAAGG
[1] = tested on: FXR:RXRa (NR concentration 270 nM, RXRa partner concentration 90 nM)
Procedure, shortened: (§1)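 Ligand-free nuclear receptor dimers were bound for 1 h to custom Agilent 4×180K protein-binding microarrays. Detection used antibodies against each partner (one per run). Binding z-scores rest on regression-normalized fluorescence, with random background probes as the reference.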

[2] = tested on: LXRa:RXRa (NR concentration 270 nM, RXRa partner concentration 90 nM)
Procedure, shortened: as §1

[3] = tested on: LXRa homodimer (NR concentration 270 nM)
Procedure, shortened: as §1

[4] = tested on: LXRb:RXRa (NR concentration 270 nM, RXRa partner concentration 90 nM)
Procedure, shortened: as §1

[5] = tested on: LXRb homodimer (NR concentration 270 nM)
Procedure, shortened: as §1

[6] = tested on: PPARa:RXRa (NR concentration 270 nM, RXRa partner concentration 90 nM)
Procedure, shortened: as §1

[7] = tested on: PPARg:RXRa (NR concentration 180 nM, RXRa partner concentration 90 nM)
Procedure, shortened: as §1

[8] = tested on: PPARg:RXRa 270nM:90nM, anti-RXR (NR concentration 270 nM, RXRa partner concentration 90 nM)
Procedure, shortened: as §1

[9] = tested on: PPARg:RXRa 30nM:10nM, anti-RXR (NR concentration 30 nM, RXRa partner concentration 10 nM)
Procedure, shortened: as §1

[10] = tested on: PPARg:RXRa 90nM:30nM, anti-RXR (NR concentration 90 nM, RXRa partner concentration 30 nM)
Procedure, shortened: as §1

[11] = tested on: PPARg:RXRa DBDmut IVT, anti-RXR (DBD mutation: RXRa K156A/R161A, NR concentration 270 nM, RXRa partner concentration 90 nM)
Procedure, shortened: as §1

[12] = tested on: PPARg:RXRa IVT, anti-PPARg (NR concentration 270 nM, RXRa partner concentration 90 nM)
Procedure, shortened: as §1

[13] = tested on: PPARg DBDmut:RXRa IVT, anti-PPARg (DBD mutation: PPARg1 K132A/R137A, NR concentration 270 nM, RXRa partner concentration 90 nM)
Procedure, shortened: as §1

[14] = tested on: PPARg DBDmut IVT, anti-PPARg (DBD mutation: PPARg1 K132A/R137A, NR concentration 270 nM)
Procedure, shortened: as §1

[15] = tested on: PPARg homodimer (NR concentration 180 nM)
Procedure, shortened: as §1

[16] = tested on: PXR:RXRa (NR concentration 270 nM, RXRa partner concentration 90 nM)
Procedure, shortened: as §1

[17] = tested on: PXR homodimer (NR concentration 270 nM)
Procedure, shortened: as §1

[18] = tested on: RARa:RXR (NR concentration 270 nM, RXRa partner concentration 90 nM)
Procedure, shortened: as §1

[19] = tested on: RARa homodimer (NR concentration 270 nM)
Procedure, shortened: as §1

[20] = tested on: RARb:RXRa (NR concentration 270 nM, RXRa partner concentration 90 nM)
Procedure, shortened: as §1

Row | Sequence | PBM binding z-score [1] | PBM binding z-score [2] | PBM binding z-score [3] | PBM binding z-score [4] | PBM binding z-score [5] | PBM binding z-score [6] | PBM binding z-score [7] | PBM binding z-score [8] | PBM binding z-score [9] | PBM binding z-score [10] | PBM binding z-score [11] | PBM binding z-score [12] | PBM binding z-score [13] | PBM binding z-score [14] | PBM binding z-score [15] | PBM binding z-score [16] | PBM binding z-score [17] | PBM binding z-score [18] | PBM binding z-score [19] | PBM binding z-score [20]
1 | CCTTACGGGTCAAGGATATAGCACGGGTGGTACG | 4.77 | 2.96 | 0.0404 | 2.45 | -0.392 | 4.52 | 3.82 | 3.92 | 1.14 | 2.66 | 1.81 | 3.02 | 0.42 | -0.469 | 1.43 | 2.54 | 0.0549 | 3.44 | 0.583 | 3.88
2 | AGAACGAGGGCAAAGAGTTGATAGCACGGGTGGC | 0.422 | 0.331 | -0.368 | -0.152 | -0.712 | 1.78 | 1.8 | 2.07 | 0.549 | 1.55 | 3.36 | 2.41 | 0.499 | -0.21 | 0.413 | 1.77 | 4.76 | 0.09 | -0.299 | 2.11
3 | ACACCAAGGTGATCGTGAGGTCGTTGATACTAAC | 1.59 | 1.28 | 0.495 | 1.38 | -0.254 | 1.62 | 0.514 | 0.34 | -0.275 | 0.0177 | 0.605 | 1.04 | -0.599 | 0.153 | 0.72 | 2.98 | 1.07 | 2.18 | 0.0851 | 1.47
4 | CCTGCTAGGTCAATGGTCTGCTAAAGCAGCTCGC | 2.61 | 2.26 | -0.00615 | 1.78 | -0.252 | 2.75 | 2.2 | 2.86 | -0.129 | 1.83 | 4.23 | 3.5 | -0.516 | -0.86 | 1.16 | 0.731 | -0.482 | 1.36 | -0.721 | 3.78
5 | AGGCAAAGTTCAGGACGAGGTAACGTAAAGCACG | 4.22 | 3.64 | 1.15 | 1.9 | 0.202 | 3.37 | 3.33 | 4.04 | 1.44 | 3.05 | -0.11 | 1.19 | 0.287 | -0.24 | 2.28 | 2.89 | 1.59 | 2.82 | 1.16 | 4.26
6 | CGAACTAGGTCATCCACGACAGTGAATACATTGA | 4.92 | 2.48 | 0.634 | 2.23 | 0.18 | 4.92 | 8.03 | 6.61 | 4.01 | 5.93 | 7.98 | 8.15 | 5.88 | 5.31 | 2.72 | 1.59 | 0.311 | 2.59 | 0.664 | 3.87
